Source: PubChem BioAssay (several laboratories)
TIM10 inh: growth inhibitors of TIM10 yeast strain; S. cerevisiae TIM10 strain growth, BacTiter-Glo luminescence, 24 h; inhibition, % at 10 µM; 330,000 tested, 1.4% active;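 active = inhibition of 40% or more at the single tested concentration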;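 note: wild-type TIM10 isogenic control strain grown at permissive 25 °C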
tim10-1 inh: inhibits growth of tim10-1 mutant yeast | S. cerevisiae tim10-1 ts strain growth, BacTiter-Glo, 24 h | inhibition, % at 20 µM | 330,000 tested, 2.2% active | AID 463190;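 active = inhibition of at least 40%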;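 note: mutant grown at 25 °C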
ATG4B inh: blocks human ATG4B protease cleavage of LC3 substrate; Q9Y4P1; ATG4B cleavage of LC3-PLA2, NBD-HPC fluorescence, 1 h; inhibition, % at 8.33 µM; 340,000 tested, 0.51% active; in the data active = inhibition above about 40%
Target sequence (Q9Y4P1 whole entry, looked up): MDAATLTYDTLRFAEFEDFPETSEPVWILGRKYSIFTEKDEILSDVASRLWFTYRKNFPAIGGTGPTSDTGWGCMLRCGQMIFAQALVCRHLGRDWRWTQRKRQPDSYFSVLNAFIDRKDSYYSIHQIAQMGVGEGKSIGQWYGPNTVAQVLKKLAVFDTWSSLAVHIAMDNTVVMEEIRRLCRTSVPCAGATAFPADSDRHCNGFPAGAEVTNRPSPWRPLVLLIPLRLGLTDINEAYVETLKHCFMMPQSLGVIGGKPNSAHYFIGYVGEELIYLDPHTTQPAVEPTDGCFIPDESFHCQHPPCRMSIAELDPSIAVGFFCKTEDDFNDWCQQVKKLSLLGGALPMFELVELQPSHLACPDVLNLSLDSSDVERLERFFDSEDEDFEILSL
SKKanGAS inh: inhibitors of SKKanGAS S. pyogenes growth in kanamycin (SK-promoter or general growth effect). 300,000 tested, 1.3% active. inhibition, % at 7.5 µM. AID 1662. BacTiter-Glo, 6 h;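 active = mean replicate score, as percent of positive control median, at least 50; inconclusive = mean below 50 but one replicate at or above 50; inactive = mean and every replicate below 50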;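 note: strain carries kanamycin resistance gene driven by streptokinase promoter and grows in 40 µg/ml kanamycin; loss of luminescence reflects streptokinase promoter inhibition or plain growth inhibition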
tim23-1 inh: inhibits growth of tim23-1 mutant yeast; 330,000 tested, 1.3% active; S. cerevisiae tim23-1 growth, BacTiter-Glo luminescence, 24 h; inhibition, % at 20 µM;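 active = growth inhibition of the mutant yeast at or above 50%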;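 note: temperature-sensitive mutant grown at 25 °C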
PfHsp90 yeast 2: reduces growth (ATP signal) of yeast expressing P. falciparum Hsp90; S. cerevisiae expressing PfHsp90, BacTiter-Glo ATP, 48 h; yeast lacking PDR1 and PDR3 efflux regulators; 310,000 tested, 0.32% active; inhibition, % at 9.4 µM; AID 504621;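 active = every replicate shows inhibition above about 80%, whatever the replicate mean, limit read from the data; inconclusive = mean inhibition reaches the set limit but some replicate falls short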
tim10-1 conf: tim10-1 yeast growth inhibition, confirmed; S. cerevisiae tim10-1 ts strain growth, BacTiter-Glo, 24 h; shares compounds with tim10-1 inh; AID 463213; inhibition, % at 20 µM; 7,400 tested, 56% active;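 active = inhibition of yeast growth at or above a set limit in either of two repeat tests at 20 µM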;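 note: tim10-1 mutant grown at permissive 25 °C to find synthetic lethal compounds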
Of the large screens only hits and unclear results are named; the others gave an inactive call (follow-up assays come after a bar, where shown). In the library only some 4.7% were active in any assay of this set; here they are far more common.

C=C(C)CNC(=S)N/N=C1\CCCCc2ccccc21	tim10-1 inh 55 | tim10-1 conf 41
O=C(C1CC1)N1CCc2cc(S(=O)(=O)NCC3COc4ccccc4O3)ccc21 (stereo not given)	tim10-1 inh 45.7 | tim10-1 conf inactive
COc1cccc(-c2noc(N)c2C#N)c1	tim10-1 inh 52 | tim10-1 conf 44
Cn1c(=O)n(Cc2ccc(F)cc2)c(=O)c2c1nc1n2CCCN1C1CCCCC1	tim10-1 inh 48 | tim10-1 conf inactive
Cc1cc(C)nc(N/N=C/c2c[nH]c3ccccc23)n1	none
CCCCNC(=O)COc1ccccc1C(=O)c1cc(C#N)c(=O)n(CCOC)c1	none
CS(=O)(=O)Nc1ccc2c(c1)OCC(=O)N2Cc1ccccc1	none
COc1ccc(C(C(=O)NCC2CCCO2)N(C(=O)CNC(=O)c2cccs2)c2ccc(C)cc2)cc1OC (stereo not given)	none
Nc1ncnc(Oc2cccc(C(F)(F)F)c2)c1[N+](=O)[O-]	tim10-1 inh 43 | tim10-1 conf inactive
N#CCc1nn2c(-c3ccccc3)ccnc2c1C#N	tim10-1 inh 43.0 | tim10-1 conf inactive
OCCCn1c(C2CCCN2c2nc(-c3ccc(Cl)cc3)cs2)nc2cc(Cl)c(Cl)cc21 (stereo not given)	none
COc1cc(/C=N/NC(=O)c2cc(-c3ccccc3)nc3ccccc23)ccc1O	tim10-1 inh 41 | tim10-1 conf inactive
Cc1cc(=O)n2c3ccccc3n(CC(O)CN3CCN(Cc4ccccc4)CC3)c2c1C#N (stereo not given)	none
CCn1c(SCc2cccc(C)c2)nnc1-c1ccc(C)cc1	tim10-1 inh 46.8 (no result: PfHsp90 yeast 2) | tim10-1 conf 29.7
COC(=O)CN1C(=O)S/C(=C/c2ccc(N3CCCCC3)o2)C1=O	tim10-1 inh 54 | tim10-1 conf 51
CCCCN(C(=O)CCC(=O)O)C1CC(=O)N(c2ccc(OCCC)cc2)C1=O (stereo not given)	none
O=C(NCc1ccc2c(c1)OCO2)c1nn(-c2ccccc2)c(=O)c2ccccc12	none (no result: PfHsp90 yeast 2)
Cc1ccc(-c2nnn(CC(=O)N(CC3CCCO3)C(C(=O)NC3CCCC3)c3ccc(F)cc3)n2)o1 (stereo not given)	none
Cc1nc(Oc2ccccc2)c2oc3ccccc3c2n1	tim10-1 inh 42.2 | tim10-1 conf inactive
COc1ccc(CCNC(=O)NC23CC4CC(CC(C4)C2)C3)cc1	tim10-1 inh 45.1 | tim10-1 conf 35.5
CC(Oc1ccc2c3c(c(=O)oc2c1)CCCC3)C(=O)NCCN1CCOCC1 (stereo not given)	none
Cc1cccc(Cc2c(C)nc3c(C(=O)N4CCN(Cc5ccc6c(c5)OCO6)CC4)cnn3c2C)c1	tim10-1 inh 42.2 | tim10-1 conf inactive
Cc1nc(-c2ccccn2)sc1C(=O)Nc1ccc(Cl)c(Cl)c1	tim10-1 inh 47 | tim10-1 conf 29
O=C(Cn1c(O)c(/C=C2\C=Nc3ccc(Br)cc32)sc1=O)N1CCCC1	tim10-1 inh 52 | tim10-1 conf inactive
COc1ccc(-c2[nH]ncc2-c2ccc3c(c2)OCCO3)c(O)c1	tim10-1 inh 40.4 (no result: PfHsp90 yeast 2) | tim10-1 conf inactive
N#C/C(=N\Nc1cccc2ccccc12)c1nnc2n1CCCCC2	tim10-1 inh 40 | tim10-1 conf inactive
C=C(C)C(=O)NNc1ccccc1	tim10-1 inh 41.0 | tim10-1 conf 37.1
CC(=O)Nc1ccc(C(=O)OCCc2ccccc2)cc1	tim10-1 inh 42 | tim10-1 conf 33
Cc1cc(C)nc(SCc2nnc(SCC(=O)Nc3nccs3)n2C)n1	none (no result: TIM10 inh, tim10-1 inh, SKKanGAS inh, tim23-1 inh)
COc1ccc(-n2c(CCc3ccccc3)nnc2SCC(=O)NCc2ccccc2)cc1	none
COc1ccc(CC(=O)O/N=C(\N)Cc2ccc([N+](=O)[O-])cc2)cc1	tim10-1 inh 42.7 | tim10-1 conf 62.6
Cc1ccc(/C=C/C(=O)c2c(C)cc(C)[nH]c2=O)cc1	tim10-1 inh 43 (no result: PfHsp90 yeast 2) | tim10-1 conf 38
Fc1ccc(-c2csc3ncnc(Nc4ccc(N5CCOCC5)cc4)c23)cc1	tim10-1 inh 43.2 (no result: PfHsp90 yeast 2) | tim10-1 conf 37.0
CCOC(=O)C1Nc2ccc(C)cc2C2C=CCC12 (stereo not given)	none
Clc1cccc(Cl)c1/C=C/c1ccn[nH]1	tim10-1 inh 55 | tim10-1 conf 40
COc1cccc(OC)c1NC(=O)c1nc2c(nnn2Cc2ccccc2Cl)c(=O)[nH]1	none
O=C(Nc1nc(-c2cc(F)ccc2F)cs1)C1=NN(c2ccccc2)C(=O)CC1	tim10-1 inh 45 | tim10-1 conf inactive
CC(C)(C)c1ccc(OCCOc2ccc(C(C)(C)C)cc2NC=O)c(NC=O)c1	tim10-1 inh 47 | tim10-1 conf inactive
Cc1ccc(NS(=O)(=O)c2ccc3c(c2)CC(=O)N3)cc1F	none (no result: SKKanGAS inh)
CN(C)c1ccc(C=NNC(=O)c2cccc3ccccc23)c(Cl)c1	none (no result: TIM10 inh, tim10-1 inh, SKKanGAS inh, tim23-1 inh)
Fc1cccc(F)c1/C=N/N1CCOCC1	none
CCc1ccccc1OCC(=O)Nc1cccc(S(=O)(=O)N2CCCC2)c1	tim10-1 inh 42 (no result: SKKanGAS inh) | tim10-1 conf inactive
O=C(NCc1ccccc1)c1ccc(-c2ccccc2F)o1	tim10-1 inh 41.7 | tim10-1 conf 36.1
COc1ccc(C(=O)CC(=O)C(=O)Nc2cccc([N+](=O)[O-])c2C)cc1	none
CCc1ccc(-n2c(Cc3ccccc3)n[nH]c2=S)cc1	tim10-1 inh 48 (no result: PfHsp90 yeast 2) | tim10-1 conf inactive
O=C(CN1CCOCC1)N/N=C/c1c(O)ccc2ccccc12	tim10-1 inh 46 | tim10-1 conf inactive
Cc1cc(-c2[nH]nc3c2C(c2ccsc2)C(C#N)=C(N)O3)c(C)s1 (stereo not given)	tim10-1 inh 46.8 | tim10-1 conf 44.3
CCOC(=O)CN1C(=O)S/C(=C\c2ccc(-c3ccc(C(=O)O)c(Cl)c3)o2)C1=O	none
COc1ccccc1NC(=S)NC(=O)C(C)(C)C	tim10-1 inh 50 | tim10-1 conf inactive
CCOC(=O)c1ccc(NC(=S)NCc2ccccc2)cc1	none
O=C(N/N=C/c1ccccc1OC(=O)N1CCOCC1)c1cccs1	none
OC(COc1ccc2cc(Br)ccc2c1)CN1CCN(c2ccccn2)CC1 (stereo not given)	tim10-1 inh 41.3 | tim10-1 conf inactive
C/C(=N\Nc1ccc([N+](=O)[O-])cc1)c1ccc(C#N)cc1	none
COc1ccccc1N1CCN(C(=O)Nc2ccc([N+](=O)[O-])cc2)CC1	none
COc1ccc(S(=O)(=O)n2nc(-c3cc(OC)c(OC)c(OC)c3)cc2N)cc1OC	none (no result: SKKanGAS inh)
O=C(c1cccs1)N(c1ccc(F)cc1)C1C=CS(=O)(=O)C1 (stereo not given)	none
CN(CC(=O)Nc1cccc(F)c1)C(=O)c1cn(-c2ccccc2)nc1-c1cccs1	none
CCC(C)(C)C1CCC(=NNC(=O)c2ccoc2C)CC1 (stereo not given)	none
CC(=O)Nc1ccc(S(=O)(=O)N(C)CC(=O)NC2=NCCS2)cc1	none
CC(C)CN(C(=O)COC(=O)CCSc1ccc(F)cc1)c1c(N)n(Cc2ccccc2)c(=O)[nH]c1=O	none
COc1ccc(N2C(=O)C(Cl)=C(N3CCCC(C)C3)C2=O)cc1 (stereo not given)	tim10-1 inh 41.6 | tim10-1 conf inactive
